Test results published in PubChem BioAssay AID1159580 (chemical genetic matrix, 2015).
Hit rate of the full screen: of about 5,500 compounds, about 2,000 (36%) were called active. Not shown: some 18% with an inconclusive outcome. Rule as the data show it: active = normalized growth mostly below about 0.91 (no sharp cut-off); inconclusive = no clear call, values can overlap the other calls; inactive = mostly above about 0.92. Some of the results follow.

Experiment: chemical genetic growth profiling, strain panel (AID 1159580);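 also: tested at 20 µM; growth read once vehicle control cultures reached saturation at 30 °C; 1 = growth at the plate median or of vehicle wells; lower values mean less growth of the strain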
Conditions: S. cerevisiae deletion strains, growth OD
[1] = locus YAL040C, strain CLN3, stronger effect = lower value
[2] = locus YCL061C, strain MRC1 (second series), stronger effect = lower value
[3] = locus YDR363W, strain ESC2, stronger effect = lower value
[4] = locus YER002W, strain NOP16, stronger effect = lower value
[5] = locus YGR229C, strain SMI1, stronger effect = lower value
[6] = locus YNL153C, strain GIM3, stronger effect = lower value
[7] = locus YNL175C, strain NOP13, stronger effect = lower value
[8] = locus YNL197C, strain WHI3, stronger effect = lower value
[9] = locus YNL224C, strain SQS1, stronger effect = lower value
[10] = locus YOR083W, strain WHI5 (second series), stronger effect = lower value

Measured: normalized growth

CC(=O)NC(CS)C(=O)O (stereo unspecified)
inactive: [1] 0.975 | [2] 0.993 | [3] 1.03 | [4] 0.994 | [5] 1.02 | locus YMR263W, strain SAP30, stronger effect = lower value 0.988 | [6] 0.979 | [7] 0.974 | [8] 0.988 | [9] 0.983 | [10] 0.996

COC(=O)C(N)Cc1ccc(Cl)cc1 (stereo unspecified)
inactive: [1] 0.998 | [2] 0.993 | [3] 0.976 | [4] 0.988 | [5] 0.99 | [6] 1.01 | [7] 0.965 | [8] 0.965 | [9] 0.984 | [10] 0.91
